Vc quorum ag: induces V. cholerae light production without autoinducers; V. cholerae BH1578 lux reporter, luminescence, 6 h; activation, % at 18.7 µM; actives 0.16% (n = 350,000); AID 588436; in the data active = activation mostly above about 9.7%, no sharp cut-off
GDH-TPI counter: inhibits GDH-TPI coupling enzymes, artifact for Mtb FBA screen; GDH-TPI coupled enzyme counterscreen, NADH absorbance; inhibition, % at 4.8 µM; actives 1.2% (n = 360,000); AID 588335; in the data active = inhibition above about 30%
Rv3671c protease: inhibits the M. tuberculosis serine protease Rv3671c. P9WHR9. inhibition, % at 5.96 µM. actives 0.048% (n = 320,000). AID 2606; in the data active = inhibition above about 38%;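 also: extracellular domain of Rv3671c used as enzyme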
Target sequence (P9WHR9 whole entry, looked up, the tested form may be a part): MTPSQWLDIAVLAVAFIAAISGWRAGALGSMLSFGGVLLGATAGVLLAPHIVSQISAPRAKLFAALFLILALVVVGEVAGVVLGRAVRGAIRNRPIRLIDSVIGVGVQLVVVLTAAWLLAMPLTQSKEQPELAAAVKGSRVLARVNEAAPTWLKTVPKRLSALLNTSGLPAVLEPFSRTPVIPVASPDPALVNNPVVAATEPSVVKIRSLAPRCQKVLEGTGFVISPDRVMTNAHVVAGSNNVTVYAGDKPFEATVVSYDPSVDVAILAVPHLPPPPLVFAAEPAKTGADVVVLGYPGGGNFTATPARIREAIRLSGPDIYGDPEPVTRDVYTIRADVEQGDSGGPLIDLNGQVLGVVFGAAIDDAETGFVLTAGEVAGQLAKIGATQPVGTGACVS
UGM FP inh: blocks M. tuberculosis UGM enzyme; P9WIQ1; purified UGM, fluorescence polarization probe displacement; inhibition, % at 10 µM; actives 0.06% (n = 320,000); in the data active = inhibition above about 10%, passing the limit was not always enough
RecA intein inh: Mtb RecA intein splicing inhibition; inhibition, % (test concentration not listed); cell-free RecA intein splicing, fluorescence; actives 0.75% (n = 290,000); in the data active = inhibition above about 30%
FBA Mtb inh: inhibits M. tuberculosis FBA enzyme; P9WQA3; inhibition, % at 1 µM; actives 2.3% (n = 360,000); AID 588726; purified M. tuberculosis FBA, fluorescence read-out; in the data active = inhibition above about 27%
Of the large screens only hits and unclear results are named; the others gave an inactive call. An excerpt weighted towards active compounds, which were near 4.1% of everything screened.

CCOC(=O)c1sc(=S)[nH]c1C	GDH-TPI counter 31 (no result: Rv3671c protease, UGM FP inh, RecA intein inh)
O=C(NCc1cccc(C(F)(F)F)c1)c1[nH]c(C(F)(F)F)nc1-c1ccccc1	none (no result: Vc quorum ag, GDH-TPI counter, Rv3671c protease, UGM FP inh, RecA intein inh)
Cc1cc(C)c2nc(C)cc(Nc3ccc(C(=O)NCCO)cc3)c2c1	GDH-TPI counter 59
COc1cccc(/C=C2\SC(=O)N(CCC(=O)N3CCC(C(=O)O)CC3)C2=O)c1	GDH-TPI counter 46.1
CCOC(=O)C1CCCN(C(=O)c2ccc(F)c(Cl)c2)CC1 (configuration not stated)	none (no result: Rv3671c protease, UGM FP inh, RecA intein inh)
COc1cccc(CNC(=O)Cc2ccc(NC3=NC4CS(=O)(=O)CC4S3)cc2)c1 (configuration not stated)	none
Oc1[nH]c2ccccc2c1C=Nc1ccccc1	GDH-TPI counter 34
O=c1c2ccccc2oc2cc(Br)ccc12	none (no result: Rv3671c protease, UGM FP inh, RecA intein inh)
Cc1ccc(S(=O)(=O)N(C)CC(=O)N(C)Cc2cccs2)cc1	none (no result: Rv3671c protease, UGM FP inh, RecA intein inh)
Cc1c(C#N)c(NC(=O)CCl)n(Cc2cccs2)c1C	RecA intein inh 65.2
CC(=O)c1cn(CC(=O)Nc2ccccc2F)c2ccccc12	none (no result: RecA intein inh)
CC1=NN(c2ccccc2)C(=O)/C1=C/c1c(C)[nH]n(-c2ccc(C)cc2)c1=O	none (no result: Vc quorum ag, GDH-TPI counter, FBA Mtb inh)
COc1ccc2c(C)cc(=S)[nH]c2c1	none (no result: Rv3671c protease, UGM FP inh)
CCc1cc(=O)oc2c3c(cc(OCC(=O)NCc4cccnc4)c12)OC(C)(C)CC3	FBA Mtb inh active
COc1ccc(-c2cc3ccc(O)cc3oc2=O)cc1OC	FBA Mtb inh 119
CN(C)S(=O)(=O)N1CCC(n2nccc2NC(=O)CCCc2ccccc2)CC1	none
CN(C)c1ccc(C=NC(CO)C(O)c2ccc([N+](=O)[O-])cc2)cc1 (configuration not stated)	GDH-TPI counter 38
Cc1oc2c(CN3CCCCC3)c(O)ccc2c(=O)c1-c1ccc(Br)cc1	GDH-TPI counter 33.0, FBA Mtb inh 129.8
OC(c1cccc(Cl)c1)c1nc(-c2ccoc2)cs1 (configuration not stated)	none (no result: Rv3671c protease, UGM FP inh, RecA intein inh)
CC(C)n1c(=O)c2ccccc2n1Cc1cn(Cc2cccs2)nn1	FBA Mtb inh 152 (no result: Vc quorum ag, GDH-TPI counter, Rv3671c protease, UGM FP inh, RecA intein inh)
CCOC(=O)NN1C(=O)c2ccccc2NC1c1cccnc1 (configuration not stated)	none
O=c1oc2c(CN3CCN(CCO)CC3)c(O)ccc2cc1-c1ccccn1	FBA Mtb inh active
Cc1cccc(C(C)Nc2ccc([N+](=O)[O-])cn2)c1 (configuration not stated)	GDH-TPI counter 31 (no result: Vc quorum ag)
CC(C)(C)c1ccc(OCCCC(=O)Nc2nnc(C3CC3)s2)cc1	none (no result: Rv3671c protease, UGM FP inh, RecA intein inh)
CCOC(=O)C1CCC(C(=O)OCC)N1c1ccc(C=O)cc1 (configuration not stated)	GDH-TPI counter 33 (no result: Rv3671c protease, UGM FP inh, RecA intein inh)
COC1OC(CO)C(N(C)C(C)=O)C1O (configuration not stated)	none (no result: Rv3671c protease, UGM FP inh, RecA intein inh)
COc1ccc(/C=C2\SC(=O)N(CCC(=O)N3CCN(C)CC3)C2=O)cc1	GDH-TPI counter 40.6
CCOc1ccc(-n2nc3cc(C)c(N)cc3n2)cc1	FBA Mtb inh 164
Cc1ccc(S(=O)(=O)/N=C2/C=C(Sc3ncn[nH]3)C(=O)c3ccccc32)c(C)c1	none (no result: Vc quorum ag, GDH-TPI counter, RecA intein inh, FBA Mtb inh)
COc1cc2c(c3oc(=O)cc(CC(=O)O)c13)CCC(C)(C)O2	FBA Mtb inh 199
Cc1cnc(C(=O)OCC(=O)c2ccc(F)c(F)c2)cn1	none
CCCc1nc(SCC(=O)N2CCc3ccccc3C2)c2ccccc2n1	RecA intein inh 32
CN(CC(=O)Nc1c(Cl)cccc1Cl)CC(=O)N1CCc2ccccc21	none (no result: Rv3671c protease, UGM FP inh, RecA intein inh)
CC(C)n1c(=O)c2ccccc2n1Cc1cn(Cc2cccnc2)nn1	FBA Mtb inh 154 (no result: Vc quorum ag, GDH-TPI counter, Rv3671c protease, UGM FP inh, RecA intein inh)
Cc1ccccc1OCCn1cc(C(=S)N2CCN(C)CC2)c2ccccc21	none
O=C(O)c1cccc(Cn2c(Cl)c(/C=N/NC(=O)c3ccco3)sc2=O)c1	GDH-TPI counter 47
COC(=O)C[C@@H]1C[C@@H]2c3cc(NS(=O)(=O)c4ccc(F)cc4)ccc3O[C@@H]2[C@H](CO)O1	none (no result: Rv3671c protease, UGM FP inh, RecA intein inh)
CCOc1ccccc1NC(=O)COC(=O)CCOc1cc(C)ccc1C	none
c1ccc(CN2CCN(c3nc(N4CCOCC4)c4ccccc4n3)CC2)cc1	none
CCc1cc(=O)oc2c3c(cc(OCC(=O)Nc4cccnc4)c12)OC(C)(C)CC3	FBA Mtb inh 34
CC(O)(c1cccc(F)c1)c1nc(-c2cccc3cccnc23)cs1 (configuration not stated)	none (no result: Rv3671c protease, UGM FP inh, RecA intein inh)
O=C(O)c1cccc(Cn2c(Cl)c(/C=N/NC(=O)c3cc4ccccc4cc3O)sc2=O)c1	GDH-TPI counter 59
COc1ccccc1C(=O)Nc1cc2c(ccc3ccccc32)oc1=O	none (no result: Vc quorum ag, GDH-TPI counter, FBA Mtb inh)
C=CCn1c(O)c(N=NC(=S)Nc2ccc(OC)cc2)c2ccccc21	none
Cc1nc2ccccn2c1C(=O)NC1CCCC1	none
COc1cc(OC)c2cc(C(=O)N/N=C/c3cccc(OC)c3O)[nH]c2c1	GDH-TPI counter 43
N=C1c2c(cc(=O)n3c2[nH]c2ccccc23)CN1CCN1CCOCC1	FBA Mtb inh active
Cc1ccccc1OCCn1cc(C(=S)N2CCCC2)c2ccccc21	UGM FP inh 11 (no result: RecA intein inh)
Nc1ccc(N(CCO)CCO)cc1	RecA intein inh 63
Cc1c(CC(=O)N2CCN(C(=O)C3COc4ccccc4O3)CC2)c(=O)oc2cc(O)cc(O)c12 (configuration not stated)	FBA Mtb inh 177
Cc1cc(C)c(C(=O)/C=C/c2ccc(C(C)C)cc2)c(=O)[nH]1	GDH-TPI counter 42
O=S1(=O)N=C(Nc2nc3c(s2)CCCC3)c2ccccc21	GDH-TPI counter 35.8 (no result: RecA intein inh)
CC(=O)N1CCN(CCN=Cc2c(O)n(-c3ccc(C)cc3)c(=S)[nH]c2=O)CC1	GDH-TPI counter 37
Nc1ccc2nc(CCCCCCc3nc4ccc(N)cc4[nH]3)[nH]c2c1	none
O=C1c2c(O)cccc2C(C2OC(CO)[C@@H](O)[C@H](O)[C@H]2O)c2cc(CO)cc(O)c21 (some centres not stated)	none (no result: RecA intein inh)
COc1cc2c(cc1OC)CN(CC(=O)Nc1ccc(Cl)cc1Cl)CC2	none
COc1cc(/C=C/C(=O)NC(C)C2CC3CCC2C3)cc(OC)c1OC (configuration not stated)	none
COCCCN1C(=O)C(CC(=O)NC2CCCC2)CC(C(=O)N(C(C)C)C(C)C)=C1C (configuration not stated)	none (no result: Vc quorum ag, GDH-TPI counter, Rv3671c protease, UGM FP inh, RecA intein inh)
CCOc1ccc2[nH]c(C(=O)N/N=C/c3ccc(OC)cc3)cc2c1	GDH-TPI counter 55 (no result: Rv3671c protease)
CCS(=O)(=O)Nc1cccc(C2=NN(C(C)=O)C(c3cccs3)C2)c1 (configuration not stated)	none
CCc1cc(=O)oc2c3c(cc(OCC(=O)NCCCCCC(=O)O)c12)OC(C)(C)CC3	FBA Mtb inh active
COc1cc(NC(=O)COC(=O)CCCC2=NS(=O)(=O)c3ccccc3N2)cc(OC)c1	none
C/C=C(/C)C(=O)O[C@@H]1c2c(ccc3ccc(=O)oc23)OC(C)(C)[C@@H]1OC(=O)/C(C)=C\C	none
CC(/C=C/c1ccc2c(c1)OCO2)=N/NC(=O)c1cccnc1	GDH-TPI counter 42
